The results in this text go back to ChEMBL document CHEMBL1961873, “Compounds: GSK PKIS; Assays: Nanosyn kinase panel” (2012).

Structures are written as SMILES.

Test [1] deals with Fibroblast growth factor receptor 4 (Homo sapiens) (UniProt P22455). Particulars: at 1 µM.
The target in test [2] is Tyrosine-protein kinase Fgr (Homo sapiens) (UniProt P09769). Particulars: at 0.1 µM.
For test [3] the target is unchanged. Particulars: at 1 µM.
Test [4] has as its target Vascular endothelial growth factor receptor 1 (Homo sapiens) (UniProt P17948). The following applies: at 0.1 µM.
Test [5] has the same target. Particulars: at 1 µM.
Test [6] has as its target Receptor-type tyrosine-protein kinase FLT3 (Homo sapiens) (UniProt P36888). Particulars: at 0.1 µM.
For test [7] the target is unchanged. The following applies: at 1 µM.
The subject of test [8] is T1, Receptor-type tyrosine-protein kinase FLT3 (Homo sapiens), P36888 [D835Y].
T1 sequence (whole entry): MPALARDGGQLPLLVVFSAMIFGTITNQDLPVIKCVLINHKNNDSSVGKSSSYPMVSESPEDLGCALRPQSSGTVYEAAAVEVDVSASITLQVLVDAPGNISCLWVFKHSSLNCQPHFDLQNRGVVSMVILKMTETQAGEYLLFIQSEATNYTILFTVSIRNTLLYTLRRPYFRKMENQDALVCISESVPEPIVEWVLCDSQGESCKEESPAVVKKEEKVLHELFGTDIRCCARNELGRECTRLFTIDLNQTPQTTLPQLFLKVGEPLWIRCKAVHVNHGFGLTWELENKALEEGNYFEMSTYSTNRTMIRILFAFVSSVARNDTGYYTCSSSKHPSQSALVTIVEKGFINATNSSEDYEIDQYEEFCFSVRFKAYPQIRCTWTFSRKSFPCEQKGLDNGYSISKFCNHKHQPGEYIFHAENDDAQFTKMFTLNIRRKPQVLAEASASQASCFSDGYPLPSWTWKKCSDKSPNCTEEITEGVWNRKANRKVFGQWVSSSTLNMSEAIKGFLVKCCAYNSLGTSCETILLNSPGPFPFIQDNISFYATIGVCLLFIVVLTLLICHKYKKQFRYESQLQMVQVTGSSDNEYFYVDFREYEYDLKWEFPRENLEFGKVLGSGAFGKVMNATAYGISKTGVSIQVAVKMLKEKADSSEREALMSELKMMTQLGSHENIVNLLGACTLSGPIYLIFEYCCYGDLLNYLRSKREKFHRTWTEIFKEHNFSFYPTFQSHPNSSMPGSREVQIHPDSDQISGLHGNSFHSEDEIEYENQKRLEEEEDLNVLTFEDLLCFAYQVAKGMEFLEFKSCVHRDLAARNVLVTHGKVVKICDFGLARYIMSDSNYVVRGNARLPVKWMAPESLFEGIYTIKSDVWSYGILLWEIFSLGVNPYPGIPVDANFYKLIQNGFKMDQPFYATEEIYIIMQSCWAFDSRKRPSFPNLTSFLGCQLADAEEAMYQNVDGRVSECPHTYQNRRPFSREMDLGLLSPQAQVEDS
Particulars: at 0.1 µM.

For test [9], the target named is Non-receptor tyrosine-protein kinase TYK2 (Homo sapiens) (UniProt P29597). The following applies: at 1 µM.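 Note: values are mean percent inhibition of TYK2 kinase.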
Sequence of Non-receptor tyrosine-protein kinase TYK2 (Homo sapiens) (P29597 whole entry): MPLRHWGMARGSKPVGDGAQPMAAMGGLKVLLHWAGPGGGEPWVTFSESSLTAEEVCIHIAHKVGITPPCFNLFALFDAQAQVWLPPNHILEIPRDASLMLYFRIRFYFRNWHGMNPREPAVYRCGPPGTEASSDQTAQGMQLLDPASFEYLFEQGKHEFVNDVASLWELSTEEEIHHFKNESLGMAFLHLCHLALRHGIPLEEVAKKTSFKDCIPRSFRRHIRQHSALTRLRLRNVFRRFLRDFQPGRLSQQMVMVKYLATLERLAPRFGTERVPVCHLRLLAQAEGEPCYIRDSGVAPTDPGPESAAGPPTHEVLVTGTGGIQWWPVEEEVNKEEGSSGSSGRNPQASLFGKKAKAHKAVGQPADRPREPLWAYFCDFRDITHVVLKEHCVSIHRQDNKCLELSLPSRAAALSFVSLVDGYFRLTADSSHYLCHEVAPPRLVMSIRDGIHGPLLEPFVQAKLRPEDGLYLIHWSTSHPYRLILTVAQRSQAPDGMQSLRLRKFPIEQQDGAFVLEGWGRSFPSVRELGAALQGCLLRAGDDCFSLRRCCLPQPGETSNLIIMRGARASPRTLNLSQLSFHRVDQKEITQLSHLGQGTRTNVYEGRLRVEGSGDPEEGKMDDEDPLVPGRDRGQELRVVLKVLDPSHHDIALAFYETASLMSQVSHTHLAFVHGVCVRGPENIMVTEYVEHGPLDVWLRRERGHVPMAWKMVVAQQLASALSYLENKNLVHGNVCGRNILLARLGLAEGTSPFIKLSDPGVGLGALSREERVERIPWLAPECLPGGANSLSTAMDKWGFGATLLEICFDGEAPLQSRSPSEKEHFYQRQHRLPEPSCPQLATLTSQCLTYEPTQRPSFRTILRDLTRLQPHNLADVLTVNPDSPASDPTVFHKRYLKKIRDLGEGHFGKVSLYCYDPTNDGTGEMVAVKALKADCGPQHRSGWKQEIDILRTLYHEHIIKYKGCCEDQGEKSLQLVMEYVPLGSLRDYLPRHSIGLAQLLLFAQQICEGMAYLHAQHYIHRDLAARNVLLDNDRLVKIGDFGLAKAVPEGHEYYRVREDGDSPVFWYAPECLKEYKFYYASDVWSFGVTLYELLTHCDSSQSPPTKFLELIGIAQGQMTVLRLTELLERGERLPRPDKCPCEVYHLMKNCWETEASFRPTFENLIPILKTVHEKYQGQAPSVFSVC
Test [10] addresses T2, Tyrosine-protein kinase receptor TYRO3 (Homo sapiens) (UniProt Q06418).
T2 sequence (whole entry): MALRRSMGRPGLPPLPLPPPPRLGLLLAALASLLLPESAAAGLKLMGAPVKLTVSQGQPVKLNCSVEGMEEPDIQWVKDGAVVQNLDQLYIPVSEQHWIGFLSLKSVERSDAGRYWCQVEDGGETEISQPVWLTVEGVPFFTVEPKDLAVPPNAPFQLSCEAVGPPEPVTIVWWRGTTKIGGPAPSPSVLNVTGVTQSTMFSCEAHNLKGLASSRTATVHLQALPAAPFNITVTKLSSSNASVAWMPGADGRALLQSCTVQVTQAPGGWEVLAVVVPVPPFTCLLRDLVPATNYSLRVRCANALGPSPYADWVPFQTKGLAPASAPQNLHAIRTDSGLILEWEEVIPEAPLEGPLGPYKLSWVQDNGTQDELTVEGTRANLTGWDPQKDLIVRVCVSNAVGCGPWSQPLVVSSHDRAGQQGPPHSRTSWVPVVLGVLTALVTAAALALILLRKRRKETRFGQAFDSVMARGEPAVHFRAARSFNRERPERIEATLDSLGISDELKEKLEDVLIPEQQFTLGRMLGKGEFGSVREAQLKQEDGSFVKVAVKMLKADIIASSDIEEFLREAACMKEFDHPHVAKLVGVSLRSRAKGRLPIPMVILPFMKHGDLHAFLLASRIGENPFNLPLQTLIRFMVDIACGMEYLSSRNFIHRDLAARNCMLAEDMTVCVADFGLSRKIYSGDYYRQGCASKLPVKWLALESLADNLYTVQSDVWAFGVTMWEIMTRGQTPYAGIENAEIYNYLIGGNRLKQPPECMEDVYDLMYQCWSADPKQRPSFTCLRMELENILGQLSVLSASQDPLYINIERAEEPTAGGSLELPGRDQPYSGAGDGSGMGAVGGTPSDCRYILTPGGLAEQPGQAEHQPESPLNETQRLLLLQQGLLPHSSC
Particulars: at 0.1 µM.

The target in test [11] is T2, Tyrosine-protein kinase receptor TYRO3 (Homo sapiens). The following applies: at 1 µM.
The target in test [12] is Tyrosine-protein kinase Yes (Homo sapiens) (UniProt P07947). The following applies: at 0.1 µM.
Sequence of Tyrosine-protein kinase Yes (Homo sapiens) (P07947 2-543 limits assumed): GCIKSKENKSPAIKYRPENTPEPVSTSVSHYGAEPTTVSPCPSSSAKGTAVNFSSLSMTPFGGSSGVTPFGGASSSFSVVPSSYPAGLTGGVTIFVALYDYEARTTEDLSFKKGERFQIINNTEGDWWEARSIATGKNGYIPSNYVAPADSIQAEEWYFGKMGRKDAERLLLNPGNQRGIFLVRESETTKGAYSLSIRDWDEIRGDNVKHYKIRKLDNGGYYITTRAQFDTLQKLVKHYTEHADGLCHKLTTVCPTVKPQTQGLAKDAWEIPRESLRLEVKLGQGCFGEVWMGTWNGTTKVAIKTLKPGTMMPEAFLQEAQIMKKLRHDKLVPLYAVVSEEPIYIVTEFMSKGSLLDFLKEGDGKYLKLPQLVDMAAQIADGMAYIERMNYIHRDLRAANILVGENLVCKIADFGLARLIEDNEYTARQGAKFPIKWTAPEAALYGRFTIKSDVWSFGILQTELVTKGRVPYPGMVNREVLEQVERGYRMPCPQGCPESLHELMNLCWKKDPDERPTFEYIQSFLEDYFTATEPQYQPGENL
For test [13] the target is unchanged. Particulars: at 1 µM.
Test [14] addresses T3, Tyrosine-protein kinase ZAP-70 (Homo sapiens) (UniProt P43403).
T3 sequence (whole entry): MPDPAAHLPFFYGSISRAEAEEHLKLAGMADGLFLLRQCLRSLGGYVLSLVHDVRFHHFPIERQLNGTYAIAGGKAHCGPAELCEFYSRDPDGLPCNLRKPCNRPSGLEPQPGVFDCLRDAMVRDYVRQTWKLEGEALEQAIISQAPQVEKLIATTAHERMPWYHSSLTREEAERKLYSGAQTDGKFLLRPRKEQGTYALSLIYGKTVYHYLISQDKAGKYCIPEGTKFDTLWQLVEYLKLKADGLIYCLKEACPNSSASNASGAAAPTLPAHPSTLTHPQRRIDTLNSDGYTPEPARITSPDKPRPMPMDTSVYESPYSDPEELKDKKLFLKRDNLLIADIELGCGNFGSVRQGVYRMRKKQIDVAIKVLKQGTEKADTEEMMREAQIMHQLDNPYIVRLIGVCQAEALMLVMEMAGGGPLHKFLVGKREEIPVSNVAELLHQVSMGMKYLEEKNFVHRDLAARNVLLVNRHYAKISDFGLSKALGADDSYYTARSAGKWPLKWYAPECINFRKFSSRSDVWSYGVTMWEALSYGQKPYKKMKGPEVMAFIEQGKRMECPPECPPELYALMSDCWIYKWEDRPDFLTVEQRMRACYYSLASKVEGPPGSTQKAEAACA
The following applies: at 0.1 µM.

Test [15] deals with T3, Tyrosine-protein kinase ZAP-70 (Homo sapiens). Particulars: at 1 µM.
The target in test [16] is Serine/threonine-protein kinase B-raf (Homo sapiens) (UniProt P15056). The following applies: at 0.1 µM.
Test [17] shares this target. Particulars: at 1 µM.
The test system of test [18] is Serine/threonine-protein kinase B-raf (Homo sapiens), P15056 [V600E]. The following applies: at 0.1 µM.
For test [19] the test system is unchanged. The following applies: at 1 µM.
Test [20] deals with RAF proto-oncogene serine/threonine-protein kinase (Homo sapiens) (UniProt P04049). Particulars: at 0.1 µM.
Sequence of RAF proto-oncogene serine/threonine-protein kinase (Homo sapiens) (P04049 whole entry): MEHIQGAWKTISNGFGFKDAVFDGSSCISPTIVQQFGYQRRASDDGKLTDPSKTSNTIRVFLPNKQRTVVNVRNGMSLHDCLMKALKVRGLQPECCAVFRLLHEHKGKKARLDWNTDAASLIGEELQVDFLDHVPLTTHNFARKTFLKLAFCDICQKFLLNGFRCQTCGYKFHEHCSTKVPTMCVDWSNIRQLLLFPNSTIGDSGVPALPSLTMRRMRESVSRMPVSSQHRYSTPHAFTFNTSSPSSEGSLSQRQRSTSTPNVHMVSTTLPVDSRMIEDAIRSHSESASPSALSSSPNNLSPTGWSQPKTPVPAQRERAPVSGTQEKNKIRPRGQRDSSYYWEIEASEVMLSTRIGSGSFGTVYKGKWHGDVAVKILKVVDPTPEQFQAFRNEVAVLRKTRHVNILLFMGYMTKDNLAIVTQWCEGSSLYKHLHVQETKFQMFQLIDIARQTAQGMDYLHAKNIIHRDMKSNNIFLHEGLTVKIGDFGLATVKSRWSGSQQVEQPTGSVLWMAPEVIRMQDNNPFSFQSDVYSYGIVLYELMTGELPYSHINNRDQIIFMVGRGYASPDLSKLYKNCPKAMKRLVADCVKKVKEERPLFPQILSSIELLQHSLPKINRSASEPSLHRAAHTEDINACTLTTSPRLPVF

Sequence of Vascular endothelial growth factor receptor 1 (Homo sapiens) (P17948 whole entry): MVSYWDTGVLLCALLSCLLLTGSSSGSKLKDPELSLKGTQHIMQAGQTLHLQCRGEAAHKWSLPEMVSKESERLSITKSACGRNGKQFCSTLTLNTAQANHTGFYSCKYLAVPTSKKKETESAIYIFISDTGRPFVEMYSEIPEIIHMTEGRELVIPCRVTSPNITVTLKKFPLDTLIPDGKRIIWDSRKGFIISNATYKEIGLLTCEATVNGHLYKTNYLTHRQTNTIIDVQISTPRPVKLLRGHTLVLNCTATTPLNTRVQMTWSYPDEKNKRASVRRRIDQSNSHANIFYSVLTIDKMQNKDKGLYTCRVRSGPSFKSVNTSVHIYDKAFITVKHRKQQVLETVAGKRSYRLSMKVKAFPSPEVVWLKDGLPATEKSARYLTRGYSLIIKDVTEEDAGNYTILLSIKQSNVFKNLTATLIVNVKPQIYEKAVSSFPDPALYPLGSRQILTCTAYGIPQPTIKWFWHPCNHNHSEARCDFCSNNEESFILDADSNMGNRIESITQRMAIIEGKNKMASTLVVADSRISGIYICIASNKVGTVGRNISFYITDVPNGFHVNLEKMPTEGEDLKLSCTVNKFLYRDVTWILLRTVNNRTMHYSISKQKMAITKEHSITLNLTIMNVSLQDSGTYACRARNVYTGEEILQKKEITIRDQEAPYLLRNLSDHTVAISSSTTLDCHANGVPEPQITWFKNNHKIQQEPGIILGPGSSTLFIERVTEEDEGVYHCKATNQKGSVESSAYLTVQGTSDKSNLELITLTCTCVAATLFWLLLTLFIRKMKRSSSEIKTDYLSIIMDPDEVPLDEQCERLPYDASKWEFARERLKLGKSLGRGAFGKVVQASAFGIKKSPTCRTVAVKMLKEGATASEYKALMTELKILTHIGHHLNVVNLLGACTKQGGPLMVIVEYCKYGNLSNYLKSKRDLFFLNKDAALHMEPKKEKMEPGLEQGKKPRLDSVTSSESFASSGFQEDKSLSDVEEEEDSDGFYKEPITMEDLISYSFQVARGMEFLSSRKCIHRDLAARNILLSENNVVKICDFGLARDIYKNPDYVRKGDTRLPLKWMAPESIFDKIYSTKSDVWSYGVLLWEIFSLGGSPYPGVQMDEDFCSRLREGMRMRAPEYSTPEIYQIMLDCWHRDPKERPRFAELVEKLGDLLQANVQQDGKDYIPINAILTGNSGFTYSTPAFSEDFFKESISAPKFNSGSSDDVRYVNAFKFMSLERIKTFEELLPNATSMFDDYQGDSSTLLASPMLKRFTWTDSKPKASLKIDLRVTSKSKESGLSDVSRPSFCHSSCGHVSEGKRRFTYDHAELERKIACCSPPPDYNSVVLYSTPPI
Sequence of Fibroblast growth factor receptor 4 (Homo sapiens) (P22455 22-802 limits assumed): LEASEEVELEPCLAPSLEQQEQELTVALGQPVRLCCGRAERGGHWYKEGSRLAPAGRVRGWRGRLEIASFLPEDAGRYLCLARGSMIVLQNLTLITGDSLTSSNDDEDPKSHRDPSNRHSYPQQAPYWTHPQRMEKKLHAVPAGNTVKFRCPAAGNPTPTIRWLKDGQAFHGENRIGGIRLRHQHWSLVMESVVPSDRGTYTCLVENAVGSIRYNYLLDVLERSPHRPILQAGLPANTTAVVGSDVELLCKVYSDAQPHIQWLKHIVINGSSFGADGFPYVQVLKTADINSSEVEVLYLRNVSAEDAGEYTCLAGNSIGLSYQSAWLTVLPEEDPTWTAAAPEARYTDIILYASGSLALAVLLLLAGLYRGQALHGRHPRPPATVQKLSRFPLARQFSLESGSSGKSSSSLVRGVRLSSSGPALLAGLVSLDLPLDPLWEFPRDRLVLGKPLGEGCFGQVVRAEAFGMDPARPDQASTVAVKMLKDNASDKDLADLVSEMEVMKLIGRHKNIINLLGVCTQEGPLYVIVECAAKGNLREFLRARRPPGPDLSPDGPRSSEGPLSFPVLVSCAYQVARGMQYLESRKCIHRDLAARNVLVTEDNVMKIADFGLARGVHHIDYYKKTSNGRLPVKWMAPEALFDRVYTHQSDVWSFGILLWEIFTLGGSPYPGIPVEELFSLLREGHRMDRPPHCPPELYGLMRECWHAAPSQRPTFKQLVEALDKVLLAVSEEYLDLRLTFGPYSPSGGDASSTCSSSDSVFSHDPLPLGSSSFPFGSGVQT
Sequence of Tyrosine-protein kinase Fgr (Homo sapiens) (P09769 2-529 limits assumed): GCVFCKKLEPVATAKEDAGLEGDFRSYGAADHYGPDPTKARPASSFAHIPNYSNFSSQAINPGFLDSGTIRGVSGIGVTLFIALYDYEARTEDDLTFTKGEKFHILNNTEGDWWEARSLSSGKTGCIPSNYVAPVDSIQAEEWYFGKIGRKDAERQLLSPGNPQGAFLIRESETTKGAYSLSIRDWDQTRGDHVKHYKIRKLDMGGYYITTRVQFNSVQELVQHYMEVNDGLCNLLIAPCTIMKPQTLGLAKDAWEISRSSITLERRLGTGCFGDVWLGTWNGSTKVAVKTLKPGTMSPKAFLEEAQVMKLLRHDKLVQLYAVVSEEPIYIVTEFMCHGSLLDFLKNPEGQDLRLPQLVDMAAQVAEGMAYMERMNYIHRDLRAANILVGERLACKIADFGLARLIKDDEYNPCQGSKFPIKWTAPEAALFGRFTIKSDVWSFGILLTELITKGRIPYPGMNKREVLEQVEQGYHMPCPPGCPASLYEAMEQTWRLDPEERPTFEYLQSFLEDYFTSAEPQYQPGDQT

Take `Nc1nc(-c2ccc(F)cc2)c(-c2ccc3ncccc3n2)s1`: the inhibition in test [1] was 3.47%; in test [2] it was 6.43%; in test [3], 14.1%; in test [4] it was -0.09%; in [5], 6.56%; in test [6] it was 3.5%. Moreover, the inhibition in test [7] was 3.75%; in test [8] it was 1.18%; in [9], -1.99%; in test [10] it was 3.01%; in test [11], 2.87%; in test [12], 6.52%. Besides, the inhibition in test [13] is 37.8%; in [14], 1.91%; in test [15], 1.99%; in [16], 6.57%; in test [17] it was 7.72%; in test [18], 6.41%. For the same compound, the results for the inhibition in test [19] and in test [20] were 7.92% and 0.53%, respectively.
Turning to `COc1ccc2c(-c3ccnc(Nc4cccc(OC(F)(F)F)c4)n3)cnn2n1`, the inhibition in [1] worked out at 0.68%; in test [2], 5.29%; in test [3] it was 7.16%; in test [4], 1.57%; in test [5], 7.39%; in [6], 3.4%. For the same compound, the inhibition was 14.3% in test [7]; 3.59% in [8]; -2.09% in [9]; 4.51% in [10]; 7.73% in test [11]; 2.47% in test [12]. Also, the inhibition in test [13] was found to be 6.34%; in [14], 0.87%; in test [15] it was 3.62%; in [16] it was 6.94%; in test [17], 7.89%; in test [18] it was 5.16%. Moreover, the values for the inhibition in test [19] and in test [20] were 6.12% and 1.54%, respectively.
For the compound `c1cc(-c2cnn3nc(N4CCOCC4)ccc23)nc(NC2CC2)n1`, the inhibition was found to be 1.73% in test [1]; 3.22% in [2]; 8.79% in test [3]; 3.82% in [4]; 8.82% in test [5]; 4.34% in test [6]. Also, the inhibition in test [7] is 17.2%; in [8], 7.24%; in test [9] it was -4.59%; in test [10], -0.77%; in test [11], 2.97%; in test [12] it was 0.8%. Moreover, the inhibition in test [13] was 0.73%; in test [14], -5.37%; in test [15], -0.37%; in test [16], 6.23%; in test [17] it was 11.5%; in test [18], 3.6%. Moreover, the inhibition stood at 9.04% in [19] and 1.78% in [20].
Regarding `c1ccc(COc2ccc(Nc3ncnc4ccc(-c5ccco5)cc34)cc2)cc1`, the inhibition in [1] was 0.84%; in test [2], 3.1%; in [3], 7.56%; in [4], -2.31%; in [5], -0.13%; in test [6], 0.33%. Besides, the inhibition in test [7] is 3.12%; in test [8] it was -0.59%; in test [9] it was -2.46%; in test [10], 0.34%; in test [11] it was 1.86%; in test [12], 3.28%. The inhibition in test [13] is 13.1%; in test [14], -2.15%; in test [15], 0.17%; in test [16] it was 1.52%; in test [17], 1.99%; in test [18] it was 2.01%. For the same compound, the inhibition in test [19] is 3.23%; in test [20], 11.2%.
With `Cc1cccc(Nc2ncc(-c3ccccc3)o2)c1`, the inhibition in [1] turned out to be 1.36%; in test [2], 2.72%; in test [3], 9.59%; in test [4], 1.05%; in [5] it was 11%; in test [6], 39.8%. For the same compound, the inhibition in test [7] is 81%; in test [8], -4.74%; in test [9], -4.11%; in test [10] it was 1.56%; in test [11], 4.61%; in test [12] it was 0.94%. Further, the inhibition in test [13] was found to be 11.3%; in [14] it was 1.66%; in [15], 1.24%; in test [16], 2.32%; in test [17], 6.08%; in [18], 3.58%. In addition, the inhibition in test [19] is 3.05%; in [20], 0.64%.
With `Cc1ccc(O)cc1Nc1ccnc2cc(-c3ccccn3)ccc12`, the inhibition in test [1] was found to be 30.8%; in test [2], 52.2%; in [3] it was 82.7%; in test [4], 82.1%; in [5] it was 95.7%; in test [6], 3.74%. The inhibition in [7] is 4.17%; in test [8] it was 1.48%; in test [9] it was -4%; in [10], 4.12%; in test [11], 13.9%; in test [12], 58.2%. The inhibition in test [13] is 90.7%; in test [14] it was 0.52%; in [15] it was 4.03%; in [16], 9.05%; in test [17] it was 12.1%; in test [18], 8.35%. Also, the inhibition in [19] was 9.49%; in test [20] it was -1.1%.
